{"source": "PubChem BioAssay AID540276", "about": "(National Center for Advancing Translational Sciences (NCATS), 2011)", "note": "Screen size: about 300,000 compounds; about 5,400 (1.8%) were called active. About 28% were inconclusive and are not listed. Calls come from the whole dose curve; tested in HEK293 cells. This excerpt belongs to a sample that is enriched for actives. % is set by controls: 0 for no effect and ±100 for the full control effect; potency is the fitted concentration of half-maximal effect.", "data": [{"experiment": "qHTS for inhibitors of binding or entry into cells for Marburg Virus", "conditions": "Marburg virus pseudotyped entry inhibition, cell reporter; series mostly up to 37.8 µM; activity change, negative = inhibition: at the top concentration", "values": [{"smiles": "CCC(=O)Nc1ccc(S(=O)(=O)Nc2c(NC)c3ccccc3oc2=O)cc1", "activity change, negative = inhibition": "-29.2% [at 46.1 µM] (inactive)"}, {"smiles": "Cc1ccc(/C=N/NC(=O)C2=NNC(c3ccccc3)(c3ccccc3)C2)c(O)c1", "Potency": "8.91 µM (active)"}, {"smiles": "Cc1ccc(C)c(NC(=O)c2cc(-c3cc(C)cc(C)c3O)n[nH]2)c1", "activity change, negative = inhibition": "-20.2% [at 46.1 µM] (inactive)"}, {"smiles": "COCCN(CCOC)C(=S)Nc1ccccc1Cl", "activity change, negative = inhibition": "-0.33% [at 46.1 µM] (inactive)"}, {"smiles": "O=C(Cc1ccc(NC(=O)C2CCCN(C(=O)CCc3ccccc3)C2)cc1)Nc1ccc(C(=O)N2CCOCC2)cc1", "note": "(stereo not given)", "activity change, negative = inhibition": "-0.35% (inactive)"}, {"smiles": "CCOC(=O)c1ccc(N2C(=O)c3n[nH]c(C)c3C2c2ccc(O)c(OC)c2)cc1", "note": "(stereo not given)", "activity change, negative = inhibition": "-7.6% [at 46.1 µM] (inactive)"}, {"smiles": "Cc1ccc(C(c2nnnn2C(C)(C)C)N2CCc3ccccc3C2)cc1", "note": "(stereo not given)", "activity change, negative = inhibition": "-6.55% (inactive)"}, {"smiles": "COCC(=O)Nc1ccc(Br)cc1", "activity change, negative = inhibition": "37.7% (inactive)"}, {"smiles": "COC(=O)CN(C(=S)Nc1ccc(Cl)cc1)C1CC(=O)N(c2ccc(OC)cc2)C1=O", "note": "(stereo not given)", "activity change, negative = inhibition": "13.8% (inactive)"}, {"smiles": "CCN(CCCNC(=O)CSc1cc(=O)n(C)c2cc(Cl)ccc12)c1cccc(C)c1", "activity change, negative = inhibition": "-7.94% [at 46.1 µM] (inactive)"}, {"smiles": "Cc1cc(NC[C@@H]2CCCO2)n2c(nc3ccccc32)c1C#N", "activity change, negative = inhibition": "1.22% [at 46.1 µM] (inactive)"}, {"smiles": "CCOc1ccc(S(=O)(=O)Nc2ccc(S(=O)(=O)Nc3cc(OC)ccc3OC)cc2)cc1", "activity change, negative = inhibition": "-15.2% (inactive)"}, {"smiles": "Cc1cc(N2CCN(c3ccccc3)CC2)nc(N2CCOCC2)n1", "activity change, negative = inhibition": "-28.4% [at 46.1 µM] (inactive)"}, {"smiles": "CC1CCCCC1NC(=O)COc1ccc(C#N)cc1", "note": "(stereo not given)", "activity change, negative = inhibition": "-11.3% (inactive)"}, {"smiles": "Cc1ccc(Nc2cc(C)nc3c(C)ccc([N+](=O)[O-])c23)cc1", "Potency": "11.2 µM (active)"}, {"smiles": "CC(Nc1ccc([N+](=O)[O-])cc1[N+](=O)[O-])c1ccccc1", "note": "(stereo not given)", "activity change, negative = inhibition": "-12.3% (inactive)"}, {"smiles": "O=C(Cc1cccs1)N1CCCC(c2nc(-c3ccc(S(=O)(=O)N4CCCC4)cc3)no2)C1", "note": "(stereo not given)", "activity change, negative = inhibition": "-24.4% (inactive)"}, {"smiles": "CN(C)c1ccc(CNC23CN4CN(CN(C4)C2)C3)cc1", "activity change, negative = inhibition": "5.15% [at 46.1 µM] (inactive)"}, {"smiles": "Cn1c(CNC(=O)c2ccco2)nnc1SCC(=O)N1CCN(c2ccccc2)CC1", "activity change, negative = inhibition": "-1.96% [at 46.1 µM] (inactive)"}, {"smiles": "O=C(CCc1ccc(S(=O)(=O)N2CCOCC2)cc1)Nc1ccc2ccccc2c1", "activity change, negative = inhibition": "-24% (inactive)"}, {"smiles": "O=C(CSc1nc(C2CC2)nc2ccccc12)Nc1cccc(O)c1", "activity change, negative = inhibition": "-15.4% [at 46.1 µM] (inactive)"}, {"smiles": "COc1cc(/C=C2\\C(=N)N3N=C(CC(=O)N4CCOCC4)SC3=NC2=O)cc(OC)c1OC", "activity change, negative = inhibition": "0.659% [at 46.1 µM] (inactive)"}, {"smiles": "CCCOc1ccccc1C1CC(=O)Nc2cc3c(cc21)OCO3", "note": "(stereo not given)", "Potency": "6.31 µM (active)"}, {"smiles": "CCc1ccc(N(C(=O)c2csnn2)C(C(=O)NC2CCCCC2)c2cccnc2)cc1", "note": "(stereo not given)", "activity change, negative = inhibition": "-14.8% [at 46.1 µM] (inactive)"}, {"smiles": "N#CC1(Nc2ccc(-c3ccc(Cl)cc3)cc2)CCCC1", "activity change, negative = inhibition": "17% (inactive)"}, {"smiles": "Cc1cc(C)cc(NC(=O)CCN2C(=O)c3ccccc3C2=O)c1", "activity change, negative = inhibition": "-3.01% [at 46.1 µM] (inactive)"}, {"smiles": "CCOC(=O)Cc1[nH]nc2c1[C@H](c1cc(OC)ccc1OC)C(C#N)=C(N)O2", "activity change, negative = inhibition": "5.26% (inactive)"}, {"smiles": "CCOc1cc(CNCc2ccccn2)ccc1OCC(=O)NC(C)(C)C", "Potency": "7.08 µM (active)"}, {"smiles": "CCOC(=O)C1CCCN(C(=O)C2CCN(S(=O)(=O)c3ccc(Cl)c(C(F)(F)F)c3)CC2)C1", "note": "(stereo not given)", "activity change, negative = inhibition": "-20.9% (inactive)"}, {"smiles": "CC(C)Nc1nnc(SC(C)C(=O)N(C)C2CCCCC2)s1", "note": "(stereo not given)", "activity change, negative = inhibition": "-2.09% [at 46.1 µM] (inactive)"}, {"smiles": "COc1ccc(CCNC(=O)COC(=O)c2ncc(Cl)c(Cl)c2Cl)cc1OC", "activity change, negative = inhibition": "-3.32% (inactive)"}, {"smiles": "C=CCn1c(C)cc(C2=NNC(=NCC)SC2)c1C", "Potency": "1.16 µM (active)"}, {"smiles": "Cc1ccc(CS(=O)Cc2ccc(C(=O)N3CCOCC3)o2)cc1", "note": "(stereo not given)", "activity change, negative = inhibition": "26.3% [at 46.1 µM] (inactive)"}, {"smiles": "O=c1c2cc3c(=O)n(CC4CCCO4)c(=O)c3cc2c(=O)n1CC1CCCO1", "note": "(stereo not given)", "activity change, negative = inhibition": "-3.19% (inactive)"}, {"smiles": "O=C(CCn1nnnc1CN1CCOCC1)N1CCC(c2ccccc2Cl)C1", "note": "(stereo not given)", "activity change, negative = inhibition": "-5.89% (inactive)"}, {"smiles": "COc1ccc(C)cc1NC(=S)N1CCOCC1", "activity change, negative = inhibition": "-15.3% [at 46.1 µM] (inactive)"}, {"smiles": "Cc1cc(NC(=O)CCN2CCN(Cc3ccccc3)CC2)ccc1Br", "activity change, negative = inhibition": "-28.2% (inactive)"}, {"smiles": "Cc1c(CCO)c(=O)[nH]n1C(=O)c1c(F)cccc1F", "Potency": "2.06 µM (active)"}, {"smiles": "Cc1ccc2nc(C)cc(N/N=C/c3ccc(F)cc3)c2c1", "activity change, negative = inhibition": "9.21% [at 46.1 µM] (inactive)"}, {"smiles": "CC(C)CN1CC(C)C(=O)N(c2ccccc2)C1=S", "note": "(stereo not given)", "activity change, negative = inhibition": "0.536% [at 46.1 µM] (inactive)"}, {"smiles": "CC(C)(C)CC(C)(C)NCC(O)COCCOc1ccc(Br)cc1", "note": "(stereo not given)", "Potency": "4.61 µM (active)"}, {"smiles": "CC(C)CCNC(=O)c1ccc2c(Cl)c3c(nc2c1)CCC3", "Potency": "10 µM (active)"}, {"smiles": "COc1ccc(CNC(=O)c2cc3c(s2)-c2ccccc2OC3)cc1", "Potency": "10 µM (active)"}, {"smiles": "O=C(COC(=O)c1ccccc1C(=O)N1CCN(c2ccccc2)CC1)NCc1ccccc1", "activity change, negative = inhibition": "-18.8% (inactive)"}, {"smiles": "Cc1cc(C)nc(Nc2cc([N+](=O)[O-])ccc2C)n1", "activity change, negative = inhibition": "-0.158% [at 46.1 µM] (inactive)"}, {"smiles": "Cc1cc(Oc2ccccc2)nc(N2CCOCC2)n1", "activity change, negative = inhibition": "0.114% (inactive)"}, {"smiles": "O=C(COC(=O)c1ccc(Oc2ccccc2)cc1)Nc1nnc(-c2ccccc2)o1", "activity change, negative = inhibition": "-22% (inactive)"}, {"smiles": "Cc1ccc(-c2cc(C(=O)N/N=C/C=C/c3ccco3)c3ccccc3n2)cc1C", "Potency": "2.51 µM (active)"}, {"smiles": "C/C=C/c1ccc(OCC(=O)OCC(=O)Nc2c(C)nn(-c3ccccc3)c2C)c(OC)c1", "activity change, negative = inhibition": "1.47% (inactive)"}, {"smiles": "COc1cccc2cc(C(=O)NCc3ccc(C)cc3)c(=N)oc12", "activity change, negative = inhibition": "-22.8% [at 46.1 µM] (inactive)"}, {"smiles": "COc1ccc(CNC(=O)c2cc3c(=O)[nH]c4ccccc4c3s2)cc1", "activity change, negative = inhibition": "8.98% [at 46.1 µM] (inactive)"}, {"smiles": "CC(=O)c1cc2c(cc1NC(=O)Cn1nc(-c3ccc(F)cc3)ccc1=O)OCO2", "Potency": "10 µM (active)"}, {"smiles": "C/C(=N\\NC(=O)Cc1ccc(Cl)cc1)c1ccccn1", "Potency": "3.26 µM (active)"}, {"smiles": "Cc1ccc2[nH]cc(CCNC(=O)c3ccc([N+](=O)[O-])cc3)c2c1", "activity change, negative = inhibition": "3.86% (inactive)"}, {"smiles": "Cc1cccc(-n2c(N)cc(=O)nc2SC(C)C(=O)NC2CCCCC2)c1", "note": "(stereo not given)", "activity change, negative = inhibition": "-1.1% (inactive)"}, {"smiles": "COc1ccc(-c2ccc(Nc3ccc(S(=O)(=O)N4CCCC4)cc3)nn2)cc1OC", "Potency": "14.6 µM (active)"}, {"smiles": "CCCOC(=O)CSC1=C(C#N)[C@H](c2ccccc2OCC)[C@H](C#N)C(=O)N1", "activity change, negative = inhibition": "3.94% (inactive)"}, {"smiles": "COCCCNC(=O)[C@@H](C#N)c1nc2ccccc2nc1N1CCN(Cc2ccccc2)CC1", "activity change, negative = inhibition": "3.25% (inactive)"}, {"smiles": "O=C(CSc1ncnc2c1nnn2Cc1ccc(F)cc1)NC1CCCC1", "activity change, negative = inhibition": "1.23% [at 46.1 µM] (inactive)"}, {"smiles": "O=C(NN=CC=Cc1ccccc1)C(O)C(O)C(=O)NN=CC=Cc1ccccc1", "note": "(stereo not given)", "activity change, negative = inhibition": "-3.95% (inactive)"}, {"smiles": "COc1ccc(CCN(C)CCN2C(=O)c3ccccc3C2=O)cc1OC", "activity change, negative = inhibition": "12.3% (inactive)"}, {"smiles": "CCn1c(=O)c2cc(C(=O)NCCc3ccc(Cl)cc3)sc2c2ccccc21", "activity change, negative = inhibition": "8.62% [at 46.1 µM] (inactive)"}, {"smiles": "Cc1ccc(NC(=O)CSC2=C(C#N)[C@H](c3ccc4c(c3)OCO4)CC(=O)N2)cc1C", "activity change, negative = inhibition": "-6.33% (inactive)"}, {"smiles": "O=C(COC(=O)c1ccc(O)cc1O)NC(=O)c1ccccc1", "activity change, negative = inhibition": "8.59% [at 46.1 µM] (inactive)"}, {"smiles": "COc1cc2c(cc1OC)CN(C(C)C(=O)Nc1cccc(S(=O)(=O)N3CCOCC3)c1)CC2", "note": "(stereo not given)", "activity change, negative = inhibition": "-9.06% (inactive)"}, {"smiles": "COc1ccccc1NC(=O)COC(=O)CNC(=O)C1CCCCC1", "activity change, negative = inhibition": "-18.1% [at 46.1 µM] (inactive)"}, {"smiles": "Cc1cccc(C(=O)N[C@H](C(=O)NCc2cccs2)C(C)C)c1", "activity change, negative = inhibition": "2.48% (inactive)"}, {"smiles": "Cc1ccc(S(=O)(=O)N2CCC(C(=O)N3CCCCCCC3)CC2)cc1", "activity change, negative = inhibition": "6.29% [at 46.1 µM] (inactive)"}, {"smiles": "CCN1/C(=C/c2ccc3ccc(C)cc3[n+]2CC)Sc2ccccc21", "Potency": "5.01 µM (active)"}, {"smiles": "S=C(c1ccccc1)N1CCCC1", "activity change, negative = inhibition": "27% (inactive)"}]}]}
